# Compound activity from PubChem.
# RGS7-Gao: modulates binding of RGS7 to human Galphao. P09471. Multiplexed bead flow cytometry; actives lie on both sides. binding response (% of control), % at 10 µM. 220,000 tested, 0.35% active. AID 1439; in the data active means binding response below about 49% or above about 150%; inconclusive means no clear call, values can overlap the other calls; inactive means in between;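 further: fluorescent Galphao held in activated GDP-AlF4 state binding bead-coupled RGS7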
# Target sequence (P09471 whole entry, looked up): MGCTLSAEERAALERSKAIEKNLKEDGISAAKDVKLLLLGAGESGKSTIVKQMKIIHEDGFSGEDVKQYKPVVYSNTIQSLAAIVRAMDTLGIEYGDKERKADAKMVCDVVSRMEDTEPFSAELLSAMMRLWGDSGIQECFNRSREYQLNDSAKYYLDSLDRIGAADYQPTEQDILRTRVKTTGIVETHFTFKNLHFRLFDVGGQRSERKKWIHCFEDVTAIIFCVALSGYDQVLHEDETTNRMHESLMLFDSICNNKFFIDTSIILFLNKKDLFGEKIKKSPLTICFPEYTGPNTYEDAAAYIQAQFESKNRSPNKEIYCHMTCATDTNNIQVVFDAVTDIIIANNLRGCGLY
# Avidin bead fluor: compound fluoresces at 488/530 nm on avidin beads. compound fluorescence 488/530 nm, flow cytometry; active compounds read high. 220,000 tested, 0.38% active. fluorescence (KMESF) at 10 µM; in the data active means fluorescence above about 47
# RGS4-Gao reg: human RGS4-Galphao interaction regulation; Multiplexed bead flow cytometry, RGS4-Galphao binding; actives lie on both sides; P09471; binding response (% of control), % at 10 µM; AID 1415; 220,000 tested, 0.33% active; in the data active means binding response below about 49% or above about 150%; inactive means in between;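 further: fluorescent Galphao activated with aluminum fluoride binding bead-coupled RGS4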
# GSH fluor: GSH bead compound fluorescence profile. 190,000 tested, 0.25% active. GSH beads flow cytometry, compound fluorescence 488/530 nm; active compounds read high. fluorescence (KMESF) at 10 µM; in the data active means fluorescence above about 89;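 further: glutathione beads carrying GST-tagged Bcl family fusion proteins plus one bare bead set; values are compound well signal with DMSO vehicle wells as background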
# RGS8-Gao reg: modulates binding of RGS8 to human Galphao | response (percent of control binding), % at 10 µM | P09471 | 220,000 tested, 0.34% active | multiplexed bead flow cytometry; actives lie on both sides; in the data active means response below about 60% or above about 140%; inactive means in between;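 further: Galphao activated as the GDP aluminium fluoride complex binding bead-coupled RGS8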
# RGS16-Gao: regulators of human RGS16-Galphao interaction; O15492+P09471; bead-based flow cytometry RGS16-Galphao binding, fluorescence; actives lie on both sides; binding response (% of control), % at 10 µM; 220,000 tested, 0.38% active; AID 1441;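 further: Galphao activated by GDP with aluminum fluoride before binding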
# Target sequence (O15492 whole entry, looked up): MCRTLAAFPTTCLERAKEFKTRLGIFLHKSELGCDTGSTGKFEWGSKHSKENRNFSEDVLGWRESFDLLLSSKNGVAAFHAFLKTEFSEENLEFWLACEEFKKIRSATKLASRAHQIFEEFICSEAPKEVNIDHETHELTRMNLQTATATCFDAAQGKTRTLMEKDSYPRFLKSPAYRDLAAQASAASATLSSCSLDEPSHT
# Target sequence (P09471 whole entry, looked up): as the sequence (P09471 whole entry, looked up) above
# RGS-Gao: RGS4-Galphao interaction regulator (human); 1,600 tested, 99% active; AID 1504; RGS4–Galpha-o binding response, % at 10 µM; shares compounds with RGS16-Gao; multiplexed bead flow cytometry, RGS–Galpha-o binding;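 further: fluorescently labeled Galpha-o bound to GDP with aluminium fluoride binding biotinylated RGS beads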
# Avidin counter: interferes with biotinylated probe binding to avidin beads. shares compounds with RGS16-Gao. streptavidin beads, fluorescein-biotin binding, flow cytometry. inhibition, % at 10 µM. 1,700 tested, under 10 active. AID 1783;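 active means inhibition above 50%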;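 further: median green fluorescence of gated singlet beads compared with DMSO control wells; 0% = DMSO wells and 100% = complete loss of bead fluorescence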
# RGS8-Gao single: confirmation of regulators of human RGS8-Galphao interaction | 1,700 tested, 3% active | shares compounds with RGS16-Gao | binding response (% of control), % at 10 µM | bead-based flow cytometry RGS8-Galphao binding, fluorescence; actives lie on both sides; in the data active means binding response below about 72% or above about 130%; inactive means in between;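 further: Galphao activated as GDP AlF4 complex before binding bead RGS8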
# RGS7-Gao single: RGS7-Galphao interaction regulation, single point confirmation; 1,700 tested, 7.8% active; shares compounds with RGS16-Gao; bead-based flow cytometry RGS7-Galphao binding; actives lie on both sides; response (percent of control binding), % at 10 µM; in the data active means response below about 75% or above about 130%; inactive means in between;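 further: fluorescent Galphao activated with GDP and aluminum fluoride binding bead-coupled RGS7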
# RGS16-Gao single: RGS16-Galphao interaction regulation, single point confirmation. shares compounds with RGS16-Gao. bead-based flow cytometry, RGS16-Galphao binding; actives lie on both sides. response (% of control binding), % at 10 µM. 1,700 tested, 4% active. AID 1838; in the data active means response below about 74% or above about 130%; inactive means in between;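 further: Galphao activated as the GDP aluminium fluoride complex binding bead-coupled RGS16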
# RGS4-Gao single: confirmation of regulators of human RGS4-Galphao interaction; binding response (% of control), % at 10 µM; shares compounds with RGS16-Gao; RGS4-Galphao binding, multiplexed bead flow cytometry; actives lie on both sides; 1,700 tested, 4% active; in the data active means binding response below about 74% or above about 130%; inactive means in between
# RGS19-Gao single: confirmation of regulators of human RGS19-Galphao interaction; 1,700 tested, 5% active; response (percent of control binding), % at 10 µM; AID 1841; bead-based flow cytometry RGS19-Galphao binding; actives lie on both sides; shares compounds with RGS16-Gao; in the data active means response below about 50% or above about 160%; inactive means in between;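 further: 100% = no compound control and 0% = blank background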
# * = called active by the depositor; u = inconclusive; x = not tested or not shown; [ ] = remark or other dose. Compounds with a hit are over-represented: about 1.2% of the library has one in this group of screens. Unless noted, how the calls were made is not given here.
SMILES,RGS7-Gao,Avidin bead fluor,RGS4-Gao reg,GSH fluor,RGS8-Gao reg,RGS16-Gao,RGS-Gao,Avidin counter,RGS8-Gao single,RGS7-Gao single,RGS16-Gao single,RGS4-Gao single,RGS19-Gao single
CCCCN(CCCC)S(=O)(=O)c1ccc(NC(=O)c2ccc([N+](=O)[O-])cc2Cl)cc1,116,15,113,10,134,304*[activator],113*,-2,105,101,101,100,100
O=C(OCc1cccc2ccccc12)c1ccc2c(=O)[nH]c(CN3CCOCC3)nc2c1,-54*,-6,-138*,32,-2.4*,-114*,x,2,98,98,101,101,96
COC(=O)c1ccc(Oc2ccc3nnc(C)n3n2)cc1,116,6,122,64,142*[activator],389,122*,-1,100,94,97,99,95
CN1C(=O)NC(c2cccc(O)c2)C(C(=O)c2cccs2)C1(O)C(F)(F)F (stereo not drawn),103,28,100,19,101,100,x,x,x,x,x,x,x
Cc1nc2ccc(NC(=O)N(C(C)C)C(C)C)cc2s1,169*[activator],82*,98,12,108,124,98*,1,102,102,101,99,104
CCCCN(C)C1=CC2=CC(=C(C#N)C#N)CCC2CC1 (stereo not drawn),164*[activator],68*,147,57,106,167,147*,1,112,206*[activator],157*[activator],154*[activator],293*[activator]
Cc1cc(Oc2ccc(=O)n(C)n2)nc(SCc2ccccc2)n1,100,11,97,16,101,99,x,x,x,x,x,x,x
COc1ccc(N2CC(NC(=O)NCCC(C)C)CC2=O)cc1 (stereo not drawn),102,21,100,14,100,105,x,x,x,x,x,x,x
CN(C)S(=O)(=O)c1cc(NC(=O)COC(=O)Cc2ccc(Br)cc2)ccc1Cl,83,2,78,9,56*,12*,78*,-2,99,98,98,100,104
c1ccc(Nc2c(-c3ccco3)nc3ccccn23)cc1,94,14,95,4,99,95,x,x,x,x,x,x,x
NC[C@@]12CCCC1C1CCC2C1 (stereo partly drawn),x,x,x,45,x,x,x,0,102,101,107,103,106
OCCN(Cc1ccccc1)Cc1cccc(C(F)(F)F)c1,x,x,x,46,x,x,x,1,98,90,96,94,70
Cc1c(Cl)cccc1NC(=O)C1Cc2ccccc2CN1C(=O)c1ccccc1 (stereo not drawn),97,14,99,19,99,96,x,x,x,x,x,x,x
Cn1c(Cn2c(=O)sc3ccccc32)nnc1SCC(=O)NCc1ccco1,97,26,99,16,100,107,x,x,x,x,x,x,x
COc1ccc(-c2nnn(CCc3nn[nH]n3)n2)cc1OC,95,13,92,25,102,91,x,x,x,x,x,x,x
O=C(Cn1c2[n+](c3ccc(C(F)(F)F)cc31)CCCCC2)Nc1ccccc1,104,9,105,9,101,106,x,x,x,x,x,x,x
CC(=O)/C(=N/Nc1ccccc1Cl)Sc1nnc(C(O)c2ccccc2)n1-c1ccccc1 (stereo not drawn),98,9,99,15,100,90,x,x,x,x,x,x,x
COCCN(C(=S)Nc1ccc(C)cc1C)C(C)c1ccco1 (stereo not drawn),142,8,160*[activator],11,164*[activator],397,x,1,99,98,97,98,106
COC(=O)c1cc(OC)c(OC)cc1NC(=S)N1CCN(c2ccccc2)CC1,102,11,103,36,102,103,x,x,x,x,x,x,x
CCOc1ccccc1OCCCC(=O)N1CCN(S(=O)(=O)c2cccc(F)c2)CC1,100,8,88,8,95,91,x,x,x,x,x,x,x
Cn1cc2cc(NC(N)=S)ccc2n1,103,9,98,20,100,101,x,x,x,x,x,x,x
Cc1ccc(S(=O)(=O)Nc2ccc(N3CCOCC3)cc2)cc1,93,9,86,37,88,-64*,86*,0,101,102,100,105,102
CCCCOc1ccc(S(=O)(=O)Nc2cc(OC)ccc2OC)cc1,x,x,x,48,x,x,x,-1,99,102,96,98,107
CN(Cc1ccc(F)cc1)C(=O)c1ccc2c(c1)NC(=O)CS2,171*[activator],65*,116,24,99,104,116*,2,100,97,98,99,94
N#C/C(C(=O)N1CCOCC1)=C1/SC(Cc2ccccc2Cl)C(=O)N1c1ccccc1 (stereo not drawn),98,3,96,25,103,100,x,x,x,x,x,x,x
SMILES,RGS7-Gao,Avidin bead fluor,RGS4-Gao reg,GSH fluor,RGS8-Gao reg,RGS16-Gao,RGS-Gao,Avidin counter,RGS8-Gao single,RGS7-Gao single,RGS16-Gao single,RGS4-Gao single,RGS19-Gao single
CCCNC(=O)C1CCN(c2cc(-c3ccccc3)nc3ncnn23)CC1,103,12,102,17,103,105,x,x,x,x,x,x,x
COc1ccc(/C(CC2OC(=O)c3ccccc32)=N\NC(N)=O)cc1 (stereo not drawn),u,9,97,20,103,100,x,x,x,x,x,x,x
CCOc1ccc(S(=O)(=O)N/N=C(\C)Cc2ccc(OC)cc2)cc1,u,9,100,13,99,99,x,x,x,x,x,x,x
O=C(CC(C(=O)N1CCc2ccccc21)n1ccnc1)NCc1ccccc1 (stereo not drawn),113,4,115,28,143*[activator],476,115*,2,102,104,104,102,100
CCNC(=O)c1ccccc1NC(=O)c1cccc(S(=O)(=O)N2CCOCC2)c1,-3.6*,-3,-14*,22,6.6*,-4.5*,x,0,102,104,103,101,101
CC(C(=O)c1ccc(-c2ccccc2)cc1)[n+]1cccc(NC(=O)c2ccccc2)c1 (stereo not drawn),x,x,x,x,x,x,x,3,106,111,102,108,84
O=[N+]([O-])/C=C\c1ccc(N2CCCC2)c(F)c1,104,15,104,13,95,99,x,x,x,x,x,x,x
